Our source for the growth values is PubChem BioAssay (NCI).

What all share (assay): NCI-60 one-dose screen, 48 h (100 = growth as untreated, 0 = no growth, -100 = all killed)
Common to all, as to details: 10 µM unless noted

Assay [1] has as its system NCI-H23 lung.
Assay [2] has as its system NCI-H226 lung.
In assay [3] the test system is NCI-H322M lung.
The test system of assay [4] is HOP-62 NSCLC.
In assay [5] the test system is NCI-H460 lung.
Assay [6] concerns HOP-92 NSCLC.
Assay [7] deals with NCI-H522 lung.
For assay [8], the system named is A549/ATCC NSCLC.
In assay [9] the test system is 786-0 renal.
Assay [10] relates to COLO 205 colon.

This is part of a sample that, as a whole, favours compounds with a hit. Of some 83,000 tested, about 20% had one in any assay.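 Step 1: grow cells in 96-well plates. Step 2: add test compound at a single concentration. Step 3: incubate 48 h. Step 4: record percent growth.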 Unmarked numbers belong to inactive results. Calls of active or inactive are those of the source. The calls were made as follows: active = growth percent below 10; inactive = the rest.

Regarding `CC(=O)OC[C@]12CC[C@@H]([C@@H](C)c3nnc(-c4ccncc4)o3)[C@@H]1[C@H]1CC[C@@H]3[C@@]4(C)CC[C@H](OC(C)=O)C(C)(C)[C@@H]4CC[C@@]3(C)[C@]1(C)CC2`, the growth in assay [1] is 82%; in [2], 60.6%; in assay [3], 95.9%; in assay [4] it was 98.4%; in assay [5] it was 58.6%; in assay [6] it was 66.1%. Further, the growth is 76.2% in assay [7], 62.5% in assay [8], 80.4% in assay [9] and 82.4% in assay [10].
`Cn1cc(-c2nn3cc(-c4cccs4)nc3s2)c2cc(F)ccc21`: the growth is 58% in assay [1]; 67% in [2]; 50.1% in [3]; 28.4% in assay [4]; 8.02% (active) in [5]; 39.6% in assay [6]. The growth is 5.4% (active) in assay [7], 37.7% in assay [8], 49.2% in [9] and 22% in assay [10].
`N#Cc1ccc(O)c(C2=NCC(Cc3ccccc3)O2)c1` (stereo not given): the growth is 54.5% in assay [1]; 65.9% in [2]; 59.9% in assay [3]; 24.1% in assay [4]; 23.5% in assay [5]; 65% in assay [6]. Moreover, the growth was -17.5% (active) in [7], 35.8% in [8], 38.7% in [9] and 60.7% in assay [10].
In the case of `[2H]C([2H])([2H])Oc1ccc(F)cc1/C=C/C(=O)/C=C(O)/C=C/c1cc(F)ccc1OC([2H])([2H])[2H]`, the growth in assay [1] is 88.9%; in [2], 105%; in [3], 107%; in assay [4], 91.9%; in assay [5], 88.6%; in assay [6], 99.3%. Besides, the growth was 74.4% in [7], 93.7% in assay [8], 99.7% in assay [9] and 116% in assay [10].
With `Cc1nn(-c2cc(NC3CCC(O)CC3)c3c(=O)[nH]c(CCC(F)(F)F)cc3c2)c2c1C(=O)CC(C)(C)C2` (stereo not given), the growth in assay [1] is 20.3%; in assay [2], 67.8%; in assay [3] it was 56.5%; in [4] it was 44%; in assay [5] it was 21%; in assay [6] it was 54.5%. The growth was 49.5% in [7], 38.8% in assay [8], 43.9% in assay [9] and 36.9% in assay [10].
On to `CCCCNC(=O)Oc1ccc(/C(=C(/C)Cc2ccc(OC)cc2)c2ccc(OCCN3CCCCCC3)cc2)cc1`, for which the growth in [1] is 85%; in assay [2], 101%; in assay [3], 97.1%; in [4], 85.6%; in assay [5], 53.8%; in assay [6], 53.3%. Further, the growth in assay [7] is 68.5%; in assay [8] it was 68%; in assay [9], 76.3%; in assay [10], 57%.
For the molecule `CCNc1nc(O)c(/C=C2\C=Nc3ncccc32)s1`, the growth in assay [1] is -7.87% (active); in [2] it was 10.8%; in assay [3] it was 5.83% (active); in [4], -26.5% (active); in assay [5], 2.41% (active); in assay [6] it was 4.42% (active). The growth is -28.6% (active) in assay [7], 11.1% in assay [8], 3.02% (active) in assay [9] and -33.3% (active) in assay [10].
Turning to `Nc1nc2c(c3ncccc13)C(c1cccc(Cl)c1)Cc1ncccc1-2` (stereo not given), the growth in assay [1] is 39.7%; in assay [2] it was 75.8%; in [3] it was 49.7%; in [4] it was 20.1%; in assay [5], 6.87% (active); in assay [6] it was 38.6%. Further, the growth is -14.5% (active) in assay [7], 18.6% in assay [8], 22.6% in assay [9] and -21.5% (active) in assay [10].
For the molecule `CC1C(/C=N/NC(N)=S)C(C#N)(C#N)C1(C#N)C#N` (stereo not given), the growth in assay [1] is 101%; in assay [2] it was 101%; in [3], 102%; in [4], 105%; in [5] it was 99.8%; in [6], 92.9%. The growth in [7] is 99.4%; in assay [8], 100%; in assay [9] it was 104%; in [10], 115%.
Regarding `O=c1c2c3c(sc2n2c(-c4cc(-c5ccccc5)no4)nnc2n1Cc1ccccc1)CCCC3`, the growth in assay [1] was 86.4%; in assay [2], 97.6%; in assay [3], 97.1%; in [4] it was 92.5%; in [5], 86%; in assay [6], 76.5%. Also, the growth in assay [7] was 55.2%; in assay [8] it was 49.9%; in [9], 87.6%; in [10] it was 96.4%.
As to `COCCn1cc(-c2csc(-c3c[nH]c4ccc(Br)cc34)n2)c2cccnc21`, the growth in [1] was 32.3%; in assay [2], 58%; in [3], 59.5%; in [4], 45.4%; in assay [5], 20.7%; in assay [6] it was 2.14% (active). The growth in assay [7] was -28.3% (active); in [8], 23.1%; in [9] it was -4.75% (active); in assay [10] it was 24.9%.
Regarding `Cc1ccc2nc(NC(=O)CSc3nc(-c4ccccc4)c(C#N)c4nnnn34)sc2c1`, the growth in assay [1] is 103%; in assay [2] it was 94.7%; in [3] it was 108%; in assay [4], 97.4%; in assay [5], 104%; in [6], 106%. Moreover, the growth in assay [7] was 89.4%; in [8], 104%; in [9], 114%; in assay [10], 121%.
Consider `CN(C)CCCC1(c2ccc(F)cc2)OCc2cc(-c3ccc4cc[nH]c4c3)ccc21` (stereo not given), for which the growth in assay [1] was 86.6%; in assay [2], 95.2%; in assay [3], 65%; in assay [4], 74.9%; in assay [5], -10.5% (active); in assay [6], 45.9%. In addition, the growth in assay [7] was 61.5%; in assay [8], 49.1%; in assay [9] it was 78.1%; in assay [10], 9.88% (active).
As to `CNC(C)[C@H]1CCC2C3CC=C4C(=O)[C@@H](NC(=O)C=C(C)C)CC[C@]4(C)C3CC[C@@]21C` (stereo not given in full), the growth in assay [1] was 30.1%; in assay [2], 46.5%; in assay [3], 13.9%; in assay [4], -4.38% (active); in assay [5], -24.6% (active); in [6] it was 9.2% (active). The growth in assay [7] is 58.5%; in assay [8], 30.3%; in assay [9], 3.96% (active); in [10], -82.4% (active).
As for `CN(CCCNC(=O)CCOCCOCCOCCNC(=O)Cc1ccc2ccc3cccc4ccc1c2c34)CCCNc1cc(-c2ccc3ccccc3c2)nc2ccccc12`, the growth is -82.9% (active) in assay [1]; -47.1% (active) in assay [2]; -88.4% (active) in assay [3]; -90.4% (active) in assay [4]; -82.6% (active) in assay [5]; -88.2% (active) in assay [6]. Further, the growth was -59% (active) in assay [7], -33.9% (active) in assay [8], -85.6% (active) in assay [9] and -87.7% (active) in assay [10].
On to `COc1ccc(/C=C/C(c2cc(OC)c(OC)c(OC)c2)n2ccnc2)cc1O` (stereo not given), for which the growth was 55.7% in assay [1]; 88.4% in [2]; 45.8% in [3]; 47.2% in assay [4]; 16.5% in [5]; 30.5% in assay [6]. Further, the growth in assay [7] was 24.6%; in [8], 29.1%; in [9], 34%; in [10] it was 89.8%.
Consider `CCN(CC)CCN1C(=O)c2c(c(C)c3c(oc4ccc(OC)cc43)c2C)C1=O`, for which the growth in assay [1] is 97.9%; in assay [2], 14.3%; in assay [3], 95.2%; in assay [4], 93.7%; in assay [5], 74.3%; in assay [6] it was 84.7%. Besides, the growth in assay [7] was 95%; in assay [8], 94.5%; in [9], -30% (active); in assay [10], 96.1%.
Take `COc1ccc(CCN(CC(=O)N(CC(N)=O)C2CCC[C@@H]2OCc2ccccc2)C(=O)CN(C(=O)CN(CCc2ccc(Cl)cc2)C(=O)CN(C(=O)CN(C)Cc2ccccc2F)[C@H](C)C2CCCCC2)[C@H](C)C2CCCCC2)cc1OC` (stereo not given in full): the growth in assay [1] was 31.9%; in [2], 53.5%; in assay [3], 40.6%; in assay [4] it was 41.8%; in assay [5], 28.3%; in assay [6], 10.3%. The growth in assay [7] was 24.5%; in assay [8], 23.4%; in assay [9] it was 44%; in [10], -17.4% (active).
For `CCCCNc1cc(-c2cn[nH]c2-c2cc(C)cc(OC)c2)nc(-c2cccnc2)n1`, the growth in assay [1] was 101%; in [2] it was 87.4%; in assay [3] it was 86.9%; in assay [4], 95.6%; in assay [5] it was 99.7%; in [6], 68.2%. For the same molecule, the growth in assay [7] was 81.2%; in assay [8], 94.3%; in assay [9], 68.2%; in [10], 99.5%.
Consider `COc1ccc2[nH]cc(-c3nc(-c4c[nH]c5c(Cl)nccc45)cs3)c2c1`, for which the growth in assay [1] is 54.1%; in assay [2], 40.3%; in [3] it was 72.2%; in [4] it was 61.2%; in [5], -3.62% (active); in assay [6], 56.2%. The growth in [7] is 25.8%; in assay [8], 28.6%; in [9], 9.87% (active); in assay [10], 42.2%.
For `Nn1c(=O)c(=O)[nH]c2c(cnn2-c2ccccc2)c1=O`, the growth in assay [1] is 108%; in [2], 94.2%; in assay [3], 108%; in assay [4] it was 86.2%; in [5] it was 117%; in assay [6] it was 106%. Further, the growth in [7] was 96.2%; in [8] it was 101%; in [9], 103%; in assay [10], 121%.
Take `N#Cc1cccc(C2C3=C(COC3=O)N(CCO)c3cc4c(cc32)OCO4)c1` (stereo not given): the growth was 44% in [1]; 74.9% in assay [2]; 49.3% in [3]; 32.2% in [4]; 14.8% in assay [5]; 42.4% in [6]. Besides, the growth was 17% in [7], 39.5% in assay [8], 24.9% in assay [9] and 8.4% (active) in assay [10].
For the molecule `COc1ccc(CNc2c3ccccc3nc3ccccc23)c(OC)c1`, the growth in assay [1] was 34.9%; in [2], 46.3%; in assay [3], 40%; in [4], 47.2%; in assay [5], 16.6%; in assay [6], -13.6% (active). Moreover, the growth in assay [7] is 40.6%; in assay [8] it was 35.2%; in assay [9], 39.1%; in assay [10], 24.6%.
As to `O=C1C(Nc2ccccn2)=C(I)C(=O)c2ncccc21`, the growth is -35.1% (active) in assay [1]; 33% in [2]; -31.2% (active) in assay [3]; -72.5% (active) in assay [4]; -61.4% (active) in [5]; -2.25% (active) in [6]. Moreover, the growth is -63.1% (active) in assay [7], -48.8% (active) in assay [8], -22.9% (active) in assay [9] and 49.2% in assay [10].
`O=C(Cc1cccc(OC(F)(F)F)c1)Nc1ccc(CCCCc2nnc(NC(=O)Cc3ccccn3)s2)nn1`: the growth in [1] was 80.3%; in [2], 60.6%; in assay [3], 39.8%; in assay [4], 74.5%; in assay [5], 74.2%; in assay [6], -4.64% (active). Moreover, the growth in assay [7] was 44.3%; in assay [8], 43.2%; in assay [9], 46.3%; in assay [10] it was 88.8%.
For `Nc1nc(NC(=O)Nc2ccc(C(=O)O)cc2)nn1-c1ccc(S(N)(=O)=O)cc1`, the growth is 97.9% in assay [1]; 92.1% in [2]; 90.4% in assay [3]; 93.6% in assay [4]; 95.6% in [5]; 78.3% in assay [6]. Moreover, the growth in assay [7] is 97.7%; in [8] it was 82.8%; in [9], 97.8%; in assay [10] it was 111%.
